PubChem BioAssay (NCI)
Where “and” joins values, the source holds several entries; their conditions need not be identical. Identical values can stand only once. Compounds without any hit were thinned out: in the full panel of roughly 83,000, 20% have a hit.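 Activity criterion: percent growth below 10, measured after cells in 96-well plates were exposed to a single compound concentration for 48 hours.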 Calls of active or inactive are those of the source.

What was measured:
Assay in all cases: NCI-60 one-dose screen, 48 h (100 = growth as untreated, 0 = no growth, -100 = all killed)
Conditions in all cases: 10 µM unless noted
HT29 colon = test system: HT29 colon
SNB-75 CNS = test system: SNB-75 CNS
U251 CNS = test system: U251 CNS
PC-3 prostate = test system: PC-3 prostate
SK-MEL-5 melanoma = test system: SK-MEL-5 melanoma
UACC-62 melanoma = test system: UACC-62 melanoma
LOX IMVI melanoma = test system: LOX IMVI melanoma
SK-MEL-28 melanoma = test system: SK-MEL-28 melanoma
SNB-19 CNS = test system: SNB-19 CNS

For `Cc1ccc(C(=O)O[C@H](C(=O)O)[C@H](OC(=O)c2ccc(C)cc2)C(=O)O)cc1`, the growth (HT29 colon) was 98% (inactive), the growth (SNB-75 CNS) was 103% (inactive) and the growth (U251 CNS) was 97.8% (inactive). For the same compound, the growth (PC-3 prostate) was 101% (inactive), the growth (SK-MEL-5 melanoma) was 105% (inactive) and the growth (UACC-62 melanoma) was 104% (inactive). The growth (LOX IMVI melanoma) was 97% (inactive) and the growth (SK-MEL-28 melanoma) was 109% (inactive).

With `C/C(=N/OC(=O)N(C)C)c1ccc(Cl)c(Cl)c1` the growth (HT29 colon) was 95.2% (inactive), the growth (SNB-75 CNS) was 116% (inactive) and the growth (SNB-19 CNS) was 99.4% (inactive). For the same compound, the growth (U251 CNS) was 105% (inactive), the growth (PC-3 prostate) was 93.7% (inactive) and the growth (SK-MEL-5 melanoma) was 99.3% (inactive). For the same compound, the growth (UACC-62 melanoma) was 97.8% (inactive), the growth (LOX IMVI melanoma) was 99.2% (inactive) and the growth (SK-MEL-28 melanoma) was 105% (inactive).

`CN(N)/N=N/c1nc[nH]c1[N+](=O)[O-]` was tested, and the growth (UACC-62 melanoma) was 21.2% [100 µM] (inactive) and -39.8% [100 µM] (active).

With `CC/C(Cc1ccccc1)=C(\c1ccc(OCCN2CCCC2)cc1)c1ccc(OC(=O)NCc2ccccc2)cc1` the growth (HT29 colon) was -42.1% (active), the growth (SNB-75 CNS) was 57.7% (inactive) and the growth (SNB-19 CNS) was 54.9% (inactive). For the same compound, the growth (U251 CNS) was 12.5% (inactive), the growth (PC-3 prostate) was 47.8% (inactive) and the growth (SK-MEL-5 melanoma) was 19.3% (inactive). For the same compound, the growth (UACC-62 melanoma) was -45.4% (active), the growth (LOX IMVI melanoma) was 49.3% (inactive) and the growth (SK-MEL-28 melanoma) was -60.3% (active).

In the case of `CCOC(=O)C1C(C=C(C)C)C1(C)C` (stereo not given), the growth (HT29 colon) was 116% (inactive), the growth (SNB-19 CNS) was 103% (inactive) and the growth (U251 CNS) was 99.3% (inactive). The growth (PC-3 prostate) was 93% (inactive), the growth (SK-MEL-5 melanoma) was 109% (inactive) and the growth (UACC-62 melanoma) was 99.8% (inactive). The growth (LOX IMVI melanoma) was 104% (inactive).

`N#CCc1ccc(CC#N)cc1` was tested, and the growth (HT29 colon) was 92.4% (inactive), the growth (SNB-75 CNS) was 101% (inactive) and the growth (SNB-19 CNS) was 93.2% (inactive). The growth (U251 CNS) was 93.6% (inactive), the growth (PC-3 prostate) was 91.2% (inactive) and the growth (SK-MEL-5 melanoma) was 101% (inactive). For the same compound, the growth (UACC-62 melanoma) was 92.3% (inactive), the growth (LOX IMVI melanoma) was 101% (inactive) and the growth (SK-MEL-28 melanoma) was 101% (inactive).

For `O=c1[nH]c(=O)n(Cl)c(=O)n1Cl`, the growth (HT29 colon) was 106% (inactive) and 112% (inactive), the growth (SNB-75 CNS) was 124% (inactive) and 105% (inactive) and the growth (SNB-19 CNS) was 106% (inactive) and 98.2% (inactive). For the same compound, the growth (U251 CNS) was 98.5% (inactive) and 113% (inactive), the growth (PC-3 prostate) was 98.8% (inactive) and 98% (inactive) and the growth (SK-MEL-5 melanoma) was 103% (inactive) and 93.7% (inactive). The growth (UACC-62 melanoma) was 98.7% (inactive) and 101% (inactive), the growth (LOX IMVI melanoma) was 109% (inactive) and 105% (inactive) and the growth (SK-MEL-28 melanoma) was 117% (inactive) and 122% (inactive).

With `O=C(O)C(Br)CBr` (stereo not given) the growth (HT29 colon) was 97.6% (inactive), the growth (SNB-75 CNS) was 89.5% (inactive) and the growth (SNB-19 CNS) was 107% (inactive). For the same compound, the growth (U251 CNS) was 97% (inactive), the growth (PC-3 prostate) was 94.3% (inactive) and the growth (SK-MEL-5 melanoma) was 98.8% (inactive). The growth (LOX IMVI melanoma) was 94.3% (inactive) and the growth (SK-MEL-28 melanoma) was 110% (inactive).

`O=C(Cc1ccccc1)NC(O)C(Cl)(Cl)Cl` (stereo not given) was tested, and the growth (HT29 colon) was 99.3% (inactive), the growth (SNB-75 CNS) was 86.1% (inactive) and the growth (SNB-19 CNS) was 95% (inactive). The growth (U251 CNS) was 99.9% (inactive), the growth (PC-3 prostate) was 106% (inactive) and the growth (SK-MEL-5 melanoma) was 105% (inactive). For the same compound, the growth (UACC-62 melanoma) was 97.9% (inactive), the growth (LOX IMVI melanoma) was 101% (inactive) and the growth (SK-MEL-28 melanoma) was 110% (inactive).

`C[C@]12CCc3sc(Nc4ccc(O)cc4)nc3C1=CC[C@@H]1[C@@H]2CC[C@]2(C)C(=O)CC[C@@H]12` was tested, and the growth (HT29 colon) was 10.3% (inactive), the growth (SNB-75 CNS) was 41.7% (inactive) and the growth (SNB-19 CNS) was 64.6% (inactive). The growth (U251 CNS) was 19.5% (inactive), the growth (PC-3 prostate) was 39.1% (inactive) and the growth (SK-MEL-5 melanoma) was 62% (inactive). The growth (UACC-62 melanoma) was 55.8% (inactive), the growth (LOX IMVI melanoma) was -8.01% (active) and the growth (SK-MEL-28 melanoma) was 77.9% (inactive).

In the case of `Cn1cc(C(=O)C[n+]2ccccc2)c2ccccc21`, the growth (HT29 colon) was 105% (inactive), the growth (SNB-19 CNS) was 105% (inactive) and the growth (U251 CNS) was 97% (inactive). The growth (PC-3 prostate) was 90.4% (inactive), the growth (SK-MEL-5 melanoma) was 97.9% (inactive) and the growth (UACC-62 melanoma) was 105% (inactive). For the same compound, the growth (LOX IMVI melanoma) was 93.2% (inactive) and the growth (SK-MEL-28 melanoma) was 114% (inactive).

For `COc1cc2c(cc1OC)[C@@H]1C(=O)c3ccc4c(c3O[C@@H]1CO2)C[C@H](C(C)C)O4`, the growth (HT29 colon) was 83.1% (inactive), the growth (SNB-75 CNS) was 90.1% (inactive) and the growth (U251 CNS) was 57.8% (inactive). For the same compound, the growth (PC-3 prostate) was 9.13% (active), the growth (SK-MEL-5 melanoma) was 17.9% (inactive) and the growth (UACC-62 melanoma) was 66.7% (inactive). The growth (LOX IMVI melanoma) was 53% (inactive) and the growth (SK-MEL-28 melanoma) was 98.5% (inactive).

With `C=C1C(=O)OC2/C=C(\C)CC/C=C(/C)CC(OC(=O)/C(=C/CO)CO)C12` (stereo not given) the growth (UACC-62 melanoma) was -89.6% [100 µM] (active) and -100% [100 µM] (active).
